Source: PubChem (NMMLSC)
The list is not random: actives were taken first. Their share in the collection is about 1.2%.
GSH fluor: compound fluoresces at 488/530 nm on GSH beads; GSH beads flow cytometry, compound fluorescence 488/530 nm; hits give high values; fluorescence (KMESF) at 10 µM; hit rate 0.25% among 190,000; AID 1776; in the data active = fluorescence above about 89;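 note: glutathione beads carrying GST-tagged Bcl family fusion proteins plus one bare bead set; values are compound well signal with DMSO vehicle wells as background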
RGS4-Gao reg: modulates binding of RGS4 to human Galphao; P09471; Multiplexed bead flow cytometry; actives lie on both sides; binding response (% of control), % at 10 µM; hit rate 0.33% among 220,000; AID 1415; in the data active = binding response below about 49% or above about 150%; inactive = in between;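 note: fluorescent Galphao activated with aluminum fluoride binding bead-coupled RGS4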
Target sequence (P09471 whole entry, looked up): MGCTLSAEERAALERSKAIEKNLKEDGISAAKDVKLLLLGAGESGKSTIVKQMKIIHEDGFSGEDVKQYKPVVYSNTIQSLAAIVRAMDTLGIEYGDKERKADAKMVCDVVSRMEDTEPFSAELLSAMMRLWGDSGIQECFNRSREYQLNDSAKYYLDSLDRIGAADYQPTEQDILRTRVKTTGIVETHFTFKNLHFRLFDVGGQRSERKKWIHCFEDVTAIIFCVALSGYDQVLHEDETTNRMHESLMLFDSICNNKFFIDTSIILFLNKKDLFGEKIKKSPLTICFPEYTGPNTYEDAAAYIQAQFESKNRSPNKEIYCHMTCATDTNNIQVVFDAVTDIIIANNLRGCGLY
RGS7-Gao: human RGS7-Galphao interaction regulation; Multiplexed bead flow cytometry, RGS7-Galphao binding; actives lie on both sides; binding response (% of control), % at 10 µM; hit rate 0.35% among 220,000; AID 1439; in the data active = binding response below about 49% or above about 150%; inconclusive = no clear call, values can overlap the other calls; inactive = in between;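 note: fluorescent Galphao held in activated GDP-AlF4 state binding bead-coupled RGS7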
RGS16-Gao HTS: modulates binding between human RGS16 and Galphao; binding response (% of control), % at 10 µM; AID 1441; hit rate 0.38% among 220,000; O15492+P09471; bead-based flow cytometry RGS16-Galphao binding, fluorescence; actives lie on both sides;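 note: Galphao activated by GDP with aluminum fluoride before binding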
Avidin bead fluor: avidin bead compound fluorescence profile. Avidin beads, compound fluorescence 488/530 nm, flow cytometry; hits give high values. fluorescence (KMESF) at 10 µM. hit rate 0.38% among 220,000. AID 1775; in the data active = fluorescence above about 47
RGS8-Gao: regulators of human RGS8-Galphao interaction; P09471; multiplexed bead flow cytometry, RGS8-Galphao binding; actives lie on both sides; response (percent of control binding), % at 10 µM; hit rate 0.34% among 220,000; AID 1423; in the data active = response below about 60% or above about 140%; inactive = in between;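 note: Galphao activated as the GDP aluminium fluoride complex binding bead-coupled RGS8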
RGS-Gao: modulates binding between human RGS4 and Galphao; shares compounds with RGS16-Gao HTS; multiplexed bead flow cytometry, RGS–Galpha-o binding; RGS4–Galpha-o binding response, % at 10 µM; hit rate 99% among 1,600; AID 1504;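 note: fluorescently labeled Galpha-o bound to GDP with aluminium fluoride binding biotinylated RGS beads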
Avidin counter: interferes with biotinylated probe binding to avidin beads | 1,700 tested, under 10 active | shares compounds with RGS16-Gao HTS | streptavidin beads, fluorescein-biotin binding, flow cytometry | AID 1783 | inhibition, % at 10 µM;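 active = inhibition above 50%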;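 note: median green fluorescence of gated singlet beads compared with DMSO control wells; 0% = DMSO wells and 100% = complete loss of bead fluorescence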
RGS8-Gao confirm: RGS8-Galphao interaction regulation, single point confirmation. shares compounds with RGS16-Gao HTS. bead-based flow cytometry RGS8-Galphao binding, fluorescence; actives lie on both sides. binding response (% of control), % at 10 µM. hit rate 3% among 1,700. AID 1836; in the data active = binding response below about 72% or above about 130%; inactive = in between;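 note: Galphao activated as GDP AlF4 complex before binding bead RGS8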
RGS7-Gao confirm: confirmation of regulators of human RGS7-Galphao interaction. shares compounds with RGS16-Gao HTS. bead-based flow cytometry RGS7-Galphao binding; actives lie on both sides. response (percent of control binding), % at 10 µM. hit rate 7.8% among 1,700; in the data active = response below about 75% or above about 130%; inactive = in between;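 note: fluorescent Galphao activated with GDP and aluminum fluoride binding bead-coupled RGS7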
RGS16-Gao conf: confirmation of regulators of human RGS16-Galphao interaction | response (% of control binding), % at 10 µM | AID 1838 | hit rate 4% among 1,700 | bead-based flow cytometry, RGS16-Galphao binding; actives lie on both sides | shares compounds with RGS16-Gao HTS; in the data active = response below about 74% or above about 130%; inactive = in between;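 note: Galphao activated as the GDP aluminium fluoride complex binding bead-coupled RGS16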
RGS4-Gao confirm: confirmation of regulators of human RGS4-Galphao interaction; shares compounds with RGS16-Gao HTS; AID 1840; hit rate 4% among 1,700; binding response (% of control), % at 10 µM; RGS4-Galphao binding, multiplexed bead flow cytometry; actives lie on both sides; in the data active = binding response below about 74% or above about 130%; inactive = in between
RGS19-Gao single: confirmation of regulators of human RGS19-Galphao interaction. shares compounds with RGS16-Gao HTS. bead-based flow cytometry RGS19-Galphao binding; actives lie on both sides. response (percent of control binding), % at 10 µM. hit rate 5% among 1,700. AID 1841; in the data active = response below about 50% or above about 160%; inactive = in between;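 note: 100% = no compound control and 0% = blank background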
Target sequence (P09471 whole entry, looked up): as above
Target sequence (P49795 whole entry, looked up): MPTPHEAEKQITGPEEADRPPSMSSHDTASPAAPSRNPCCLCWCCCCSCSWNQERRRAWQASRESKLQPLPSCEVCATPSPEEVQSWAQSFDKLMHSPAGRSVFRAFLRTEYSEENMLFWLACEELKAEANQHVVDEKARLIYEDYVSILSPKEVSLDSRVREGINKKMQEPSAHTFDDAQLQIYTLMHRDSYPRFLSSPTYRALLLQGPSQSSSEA
Starred values were filed as active, the others as inactive; i = inactive; ? = inconclusive; . = no result shown; [ ] = dose if it differs, or a comment. Unless noted, the rule behind the calls is not given here.

SMILES | GSH fluor | RGS4-Gao reg | RGS7-Gao | RGS16-Gao HTS | Avidin bead fluor | RGS8-Gao | RGS-Gao | Avidin counter | RGS8-Gao confirm | RGS7-Gao confirm | RGS16-Gao conf | RGS4-Gao confirm | RGS19-Gao single
COC(=O)C1=C(C)N(Cc2ccco2)C(=O)/C1=C\c1ccc(N(C)C)cc1 | 7 | 111 | 110 | 231*[activator] | 14 | 130 | 111* | 0 | 100 | 98 | 102 | 101 | 106
C=CCn1c(Cc2c[nH]c3ccccc23)n[nH]c1=S | 33 | 100 | 100 | 103 | 10 | 102 | . | . | . | . | . | . | .
O=C(Nc1cccc2ccccc12)N1CCOCC1 | 28 | 106 | 106 | 110 | 19 | 103 | . | . | . | . | . | . | .
CC(C)NC(=O)c1ccc(C2SCC(=O)N2Cc2ccccc2)cc1 (configuration not stated) | 21 | 267*[activator] | 254*[activator] | 346*[activator] | 185* | 90 | . | -1 | 88 | 75* | 84 | 82 | 71
COC(=O)Cc1ccc(NC(=O)c2ccccc2Br)cc1 | 16 | 33* | ? | 24* | 3 | 28* | . | 0 | 99 | 98 | 100 | 98 | 99
Cc1ccc(-n2ncc3c(=O)[nH]c(SCC(=O)N4CCCC4)nc32)cc1C | 18 | 102 | 102 | 106 | 7 | 103 | . | . | . | . | . | . | .
O=C(CSc1ncn[nH]1)c1cc2ccccc2o1 | 22 | 265*[activator] | 243*[activator] | 219*[activator] | 33 | 112 | . | -1 | 98 | 100 | 96 | 96 | 70
Cc1ccccc1CSc1nn2c(=O)c(C)nnc2s1 | 14 | 116 | 211*[activator] | 127 | 40 | 85 | 116* | 2 | 101 | 96 | 103 | 94 | 92
COc1ccc(S(=O)(=O)Nc2cc(Sc3ncn[nH]3)c(O)c3ccccc23)cc1 | 28 | 72 | 77 | 11* | 2 | 61 | 72* | . | . | . | . | . | .
CC(=O)OCC(=O)NCc1ccc2c(c1)OCO2 | 46 | 105 | 106 | 110 | 8 | 103 | . | . | . | . | . | . | .
COc1ccc(CNC(=O)NCc2ccc(OC)c(OC)c2)cc1OC | 37 | 115 | 157*[activator] | 137 | 64* | 105 | 115* | -1 | 96 | 97 | 97 | 97 | 94
O=C(CCC1CCCCC1)Nc1cccnc1 | 38 | . | . | . | . | . | . | 2 | 102 | 100 | 100 | 101 | 100
Cc1cc(C)cc(C(=O)OCC(=O)NCc2cccs2)c1 | 10 | 110 | 107 | 176*[activator] | 5 | 125 | 110* | -1 | 96 | 93 | 95 | 96 | 97
CCOC(=O)Cc1cc(=O)c2cc(C)ccc2[nH]1 | . | 102 | ? | 102 | 12 | 102 | . | . | . | . | . | . | .
COCCCn1c(O)c(/C=C2\N=C(C#N)C(=Nc3ccc(C)cc3)O2)sc1=S | . | 102 | ? | 97 | 6 | 97 | . | . | . | . | . | . | .
CN(c1ccccc1)S(=O)(=O)c1cccc(C(=O)Nc2ccc3c(c2)CCC3)c1 | 12 | 102 | 91 | 18* | 8 | 87 | 102* | -1 | 101 | 103 | 103 | 102 | 94
CCNC(=S)Nc1cc(OCC)c(NC(=O)c2cccs2)cc1OCC | 6 | 44* | 36* | 50 | 7 | 61 | . | -2 | 101 | 100 | 101 | 101 | 95
CCN1CCCC1CNCc1cccc(OC)c1OCc1ccc(F)cc1 (configuration not stated) | 10 | 91 | 95 | 20* | 2 | 77 | 91* | 1 | 104 | 100 | 104 | 104 | 100
O=C(NCCNC(=O)C1CC2CCC1C2)C1CC2CCC1C2 (configuration not stated) | 36 | 123 | 186*[activator] | 111 | 229* | 100 | 123* | -1 | 100 | 96 | 98 | 96 | 100
CCC(=O)Nc1sc2c(c1C(N)=O)CCC2 | 22 | 16* | 7.2* | -7.4* | -2 | 12* | . | -1 | 107 | 102 | 108 | 101 | 107
CC1CCc2c(sc(NC(=O)COC(=O)c3ccccc3NCc3ccco3)c2C#N)C1 (configuration not stated) | 16 | -5.5* | -2.0* | -59 | -4 | 4.6* | . | -2 | 103 | 109 | 105 | 105 | 107
COc1ccc(Cl)cc1NC(=O)C1COc2ccccc2O1 (configuration not stated) | 12 | 102 | 103 | 103 | 9 | 100 | . | . | . | . | . | . | .
O=C(Nc1ccccc1N1CCCC1)c1cccc(Cl)c1Cl | 17 | 100 | 99 | 110 | 12 | 105 | . | . | . | . | . | . | .
Cc1ccc(-c2nc3cccnc3s2)cc1NS(=O)(=O)c1ccc2c(c1)CCCC2 | 16 | 28* | 32* | 29 | 2 | 46* | . | 0 | 104 | 102 | 103 | 104 | 107
COc1ccc(-c2nnc(SCc3ccc(C(=O)O)cc3)n2N)cc1 | . | 103 | ? | 102 | 11 | 105 | . | . | . | . | . | . | .
CC(C)c1onc(C(=O)NCCc2ccccc2)c1[N+](=O)[O-] | 11 | 102 | 94 | 98 | 10 | 100 | . | . | . | . | . | . | .
CC[n+]1c(/C=C/C=C/N(C(C)=O)c2ccccc2)sc2cc(OC)ccc21 | 6 | 135 | 155*[activator] | 143 | 30 | 93 | 135* | . | . | . | . | . | .
c1ccc(Nc2c(-c3ccco3)nc3ccccn23)cc1 | 4 | 95 | 94 | 95 | 14 | 99 | . | . | . | . | . | . | .
COP(=O)(OC)C(Nc1ccc(C)cc1)c1ccc([N+](=O)[O-])cc1 (configuration not stated) | 6 | 104 | 107 | 95 | 13 | 101 | . | . | . | . | . | . | .
